{"source": "PubChem BioAssay (NCI)", "note": "Compounds without any hit were thinned out: in the full panel of roughly 79,000, 15% have a hit. Active and inactive are the calls of the source. Rule as the data show it: active = growth inhibition above about 70%; inactive = the rest."}
{"experiment": "NCI Yeast Anticancer Drug Screen. Data for the sgs1 mgt1 strain (AID 161);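 also: 0% = growth of cultures given vehicle only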", "conditions": "S. cerevisiae sgs1 mgt1 strain, at 50.0 µM, hits give high values", "description": "Growth inhibition of yeast strains with defined genetic alterations is measured as a screen for potential anti-cancer activity. Selected strains with alterations in DNA damage repair or cell cycle control were exposed to compounds and growth inhibition was measured relative to vehicle treated controls. The strain used in this assay is sgs1 mgt1"}
{"smiles": "c1cc2cc(C3=NCCN3)[nH]c2cc1C1=NCCN1", "growth inhibition": "29.1% (inactive)"}
{"smiles": "C=CCN=C1NC(=O)C(CC(=O)Nc2cccc(Cl)c2)S1", "note": "(stereo not given)", "growth inhibition": "-34.2% (inactive)"}
{"smiles": "O=C(Nc1ccc(Cl)cc1[N+](=O)[O-])Oc1ccc(-c2ccccc2)cc1", "growth inhibition": "48.1% (inactive)"}
{"smiles": "CON(C)c1nc(N)c(C#N)c(C#N)c1C#N", "growth inhibition": "3.3% (inactive)"}
{"smiles": "OCC(O)C(O)C(CN=Cc1ccccc1O)N=Cc1ccccc1O", "note": "(stereo not given)", "growth inhibition": "3% (inactive)"}
{"smiles": "O=C(N/N=C\\c1ccc([N+](=O)[O-])cc1)Nc1ccc2ccccc2c1", "growth inhibition": "1.85% (inactive)"}
{"smiles": "C[n+]1ccccc1/C=C/c1csc2ccccc12", "growth inhibition": "4.75% (inactive)"}
{"smiles": "CC(C)c1ccc(Cc2ccc(C(C)C)c(NC(=O)C(=O)Cc3cnc4ccccc4n3)c2C(C)C)c(C(C)C)c1NC(=O)C(=O)Cc1cnc2ccccc2n1", "growth inhibition": "-24.9% (inactive)"}
{"smiles": "Clc1ccccc1C1OCCCO1", "growth inhibition": "-22.4% (inactive)"}
{"smiles": "C=CCNC(=O)C[n+]1cccc(C(=O)Nc2ccccc2)c1", "growth inhibition": "5.4% (inactive)"}
{"smiles": "O=C1CCC(=O)N1CCc1cccc2ccccc12", "growth inhibition": "30.4% (inactive)"}
{"smiles": "CN1CC2=C(NC(=S)NC2c2ccccc2)/C(=C/c2ccccc2)C1", "note": "(stereo not given)", "growth inhibition": "5.65% (inactive)"}
{"smiles": "COC(=O)C1(Br)c2ccccc2-c2ccccc21", "growth inhibition": "0.45% (inactive)"}
{"smiles": "CC1(CO)CSC(Nc2ccc(Cl)c(Cl)c2)=N1", "note": "(stereo not given)", "growth inhibition": "37.8% (inactive)"}
{"smiles": "c1ccc(-c2nnc(-c3ccccn3)c3c2C[C@@H]2C[C@@H]4Cc5c(-c6ccccn6)nnc(-c6ccccn6)c5[C@@H]4[C@H]32)nc1", "growth inhibition": "-16.4% (inactive)"}
{"smiles": "COC(=O)CCC1(CCC(=O)OC)CCCCCCC(CCC(=O)OC)(CCC(=O)OC)C(=O)C1=O", "growth inhibition": "-1.25% (inactive)"}
{"smiles": "C/C(=N\\NC(=O)CC(=O)Nc1ccccc1Cl)c1cc2cc(N=Nc3ccccc3Cl)ccc2oc1=O", "growth inhibition": "13.9% (inactive)"}
{"smiles": "C/C(C[n+]1ccccc1)=N\\N=C(N)N", "growth inhibition": "-43.8% (inactive)"}
{"smiles": "CCSc1[nH]c(NC(=NC(C)C)NC(=O)c2ccccc2)c(C(N)=O)c1C(N)=O", "growth inhibition": "0.8% (inactive)"}
{"smiles": "COC(=O)C(/C(=N/N)C(=O)Nc1cccc(O)c1)c1nc2ccccc2[nH]c1=O", "note": "(stereo not given)", "growth inhibition": "-42% (inactive)"}
{"smiles": "Nc1cccc(Oc2ccc([N+](=O)[O-])cc2)c1", "growth inhibition": "28.3% (inactive)"}
{"smiles": "CCOC(=O)/C(C#N)=N\\Nc1ccccc1", "growth inhibition": "-1.7% (inactive)"}
{"smiles": "CCCCNC(C)=O", "growth inhibition": "-18.5% (inactive)"}
{"smiles": "CSc1ncc(Br)c(Sc2nccn2C)n1", "growth inhibition": "14.3% (inactive)"}
{"smiles": "O=C1/C(=C/c2ccc(O)cc2)CCC1CNc1ccc(Cl)cc1", "note": "(stereo not given)", "growth inhibition": "-2.6% (inactive)"}
{"smiles": "Cc1ccc(N=C(NN(C)C)C(c2ccccc2)c2ccccc2)cc1", "growth inhibition": "7.95% (inactive)"}
{"smiles": "COc1ccc(/C=N/O)cc1OC", "growth inhibition": "-2.15% (inactive)"}
{"smiles": "O=C(O)c1c2c(cc3c(=O)c4ccccc4[nH]c13)CCCC2", "growth inhibition": "18.7% (inactive)"}
{"smiles": "O=C1/C(=C2\\CCc3ccccc32)Cc2ccccc21", "growth inhibition": "-4.2% (inactive)"}
{"smiles": "C[Si](C)(CNCCN)O[Si](C)(C)CNCCN", "growth inhibition": "-3.3% (inactive)"}
{"smiles": "CCC1CN2CCc3cc(OC)c(OC)cc3C2CC1C#N", "note": "(stereo not given)", "growth inhibition": "23.8% (inactive)"}
{"smiles": "O=c1c2cccnc2cc(-c2ccccc2)n1CCO", "growth inhibition": "-16.2% (inactive)"}
{"smiles": "O=C(N/N=C(/c1nc2ccc(Cl)cc2[nH]c1=O)C(O)c1ccc(Cl)cc1Cl)c1ccncc1", "note": "(stereo not given)", "growth inhibition": "-15.5% (inactive)"}
{"smiles": "COc1cc(C(C#N)NNc2nc(C)cc(=O)[nH]2)cc(OC)c1OC", "note": "(stereo not given)", "growth inhibition": "-31.1% (inactive)"}
{"smiles": "CN1CC2=C(NC(=S)NC2c2ccccc2Cl)/C(=C/c2ccccc2Cl)C1", "note": "(stereo not given)", "growth inhibition": "37.6% (inactive)"}
{"smiles": "CCOc1ccccc1NC(=O)CC1SC(=Nc2ccc([N+](=O)[O-])cc2)NC1=O", "note": "(stereo not given)", "growth inhibition": "10.3% (inactive)"}
{"smiles": "CC(C)/C(=N\\[N+](C)(C)C)c1ccccc1", "growth inhibition": "-21.8% (inactive)"}
{"smiles": "CSc1nc(NN)c([N+](=O)[O-])c(SC)n1", "growth inhibition": "1.2% (inactive)"}
{"smiles": "O=c1[nH]c(Nc2ccc(F)c(Cl)c2)nc2nc[nH]c12", "growth inhibition": "4.6% (inactive)"}
{"smiles": "CC12CCC3c4ccc(OC(=O)c5ccccc5)cc4CCC3C1CC(O)C2", "note": "(stereo not given)", "growth inhibition": "50.2% (inactive)"}
